We go through ten molecules from PubChem BioAssay (EPA / NIEHS).

As usually defined, the AC50 is the midpoint of the concentration-response curve, whichever way the signal moves.

Test [1] can be described thus: TOX21_p53_BLA_p2_viability: Viability Assessment in the Tox21 HCT-116 p53 Agonism Beta-lactamase Assay, Phase 2 (AID 2283591).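 Note: actives lower the ATP signal meaning cytotoxicity.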 The gist of the method: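 HCT-116 p53-bla cells (4000/well) rested 5 h at 37C, then received compounds in DMSO (217-fold dilution) for 16 h at 37C, 5% CO2. After the CCF4 read, CellTiter-Glo was added; ATP luminescence was read after 30 min at room temperature.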

Test [2] has as its target Cellular tumor antigen p53 (Homo sapiens) (UniProt P04637). Description: TOX21_p53_BLA_p2_ratio: Tox21 HCT-116 p53 Agonism Beta-lactamase Assay, Ratio, Phase 2 (AID 2283592). The gist of the method:
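HCT116 p53-bla; 4000 cells/well; 5 h pre-incubation; cpd in DMSO, 217-fold dilution; 16 h 37C/5% CO2; CCF4-AM 2 h RT; Ex 405, Em 460/530 ratio; DMSO = baseline; positive fitting direction.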

Test [3] is described as follows: TOX21_p53_BLA_p3_viability: Viability Assessment in the Tox21 HCT-116 p53 Agonism Beta-lactamase Assay, Phase 3 (AID 2283593).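 Note: cells exposed to compound for 16 h before reading.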 The gist of the method: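 HCT-116 cells (4000/well) rested 5 h at 37C, then got DMSO compounds by pin tool (217-fold dilution) for 16 h at 37C, 5% CO2. After the bla read, CellTiter-Glo was added and luminescence read at 30 min, room temperature.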

In test [4] the target is Cellular tumor antigen p53 (Homo sapiens) (UniProt P04637). Kind of test: TOX21_p53_BLA_p3_ratio: Tox21 HCT-116 p53 Agonism Beta-lactamase Assay, Ratio, Phase 3 (AID 2283596). Put shortly: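 HCT116 p53-bla cells (4000/well) given compound in DMSO (217-fold dilution) after 5 h, incubated 16 h at 37C. CCF4-AM substrate 2 h at room temperature; 460/530 nm emission ratio, gain fitted against DMSO.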

Test [5] in a line: TOX21_p53_BLA_p4_viability: Viability Assessment in the Tox21 HCT-116 p53 Agonism Beta-lactamase Assay, Phase 4 (AID 2283597).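 Note: hits lower the luminescence signal meaning cytotoxicity.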 The gist of the method:
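Cells plated, 5 h pre-incubation; DMSO compounds pinned (217-fold dilution); 16 h, 37C/5% CO2; CCF4-AM 2 h RT; CellTiter-Glo 30 min RT; luminescence read.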

For test [6], the target named is Cellular tumor antigen p53 (Homo sapiens) (UniProt P04637). Kind of test: TOX21_p53_BLA_p5_ratio: Tox21 HCT-116 p53 Agonism Beta-lactamase Assay, Ratio, Phase 5 (AID 2283599). Put shortly: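 HCT-116 cells carrying a p53-inducible beta-lactamase reporter were seeded at 4000 cells/well and dosed after 5 h with compound in DMSO (217-fold dilution). After 16 h at 37C, CCF4-AM substrate was added for 2 h, and the 460/530 nm emission ratio was scored as gain-of-signal versus DMSO.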

A short description of test [7]: TOX21_p53_BLA_p5_viability: Viability Assessment in the Tox21 HCT-116 p53 Agonism Beta-lactamase Assay, Phase 5 (AID 2283600). The gist of the method: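 4000 cells/well; 5 h pre-incubation; DMSO compounds pin-transferred, 217-fold dilution; 16 h, 37C/5% CO2; CCF4-AM 2 h RT; CellTiter-Glo 30 min RT; luminescence.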
Test [8] deals with Cellular tumor antigen p53 (Homo sapiens) (UniProt P04637). Description: TOX21_p53_BLA_p4_ratio: Tox21 HCT-116 p53 Agonism Beta-lactamase Assay, Ratio, Phase 4 (AID 2283601). Put shortly: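 HCT116 cells carrying an inducible beta-lactamase reporter were plated at 4000 cells/well, rested 5 h, then exposed to compounds in DMSO (217-fold dilution) for 16 h at 37C. CCF4-AM substrate was loaded 2 h at room temperature; 460/530 nm emission ratio scored gain-of-signal versus DMSO.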

The target of test [9] is PGR (gene 5241) (UniProt P06401). Description: TOX21_PR_BLA_Followup_Agonist_ratio: Tox21 HEK293 Progesterone Receptor (PR) Agonism Beta-lactamase Follow-Up Assay, Ratio (AID 2283933). The gist of the method: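 HEK293T PR-UAS-bla, 2% CS-FBS; 6 hr preincubation, cpd/DMSO pinned, 16 hr 37C/5% CO2; LiveBLAzer B/G 2 hr RT; FRET ch2/ch1 ratio, agonist direction vs DMSO. Viability by CellTiter-Glo in same wells.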

The target is the same in test [10]. Description: TOX21_PR_BLA_Followup_Antagonist_ratio: Tox21 HEK293 Progesterone Receptor (PR) Antagonism Beta-lactamase Follow-Up Assay, Ratio (AID 2283934). Put shortly: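 HEK293T PR-UAS-bla, 2% CS-FBS; 6 hr plating, then cpd + R5020 (1 nM final), 16 hr 37C/5% CO2. B/G FRET substrate 2 h RT. Ratio ch2/ch1 vs DMSO; CellTiter-Glo viability multiplexed, autofluorescence checked.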

A short description of test [11]: TOX21_PR_BLA_Followup_Agonist_viability: Viability Assessment in the Tox21 HEK293 Progesterone Receptor (PR) Agonism Beta-lactamase Follow-Up Assay (AID 2283935).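 Note: signal loss means lower viability so actives are cytotoxic.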 The gist of the method: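 HEK293T PR-UAS-bla, 3,000 cells/well, 2% CS-FBS; 6 hr pre-incubation; cpd in DMSO, 16 hr 37C; LiveBLAzer 2 hr RT, then CellTiter-Glo 30 min RT, luminescence. Decrease = lost viability.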

The nature of test [12]: TOX21_PR_BLA_Followup_Antagonist_viability: Viability Assessment in the Tox21 HEK293 Progesterone Receptor (PR) Antagonism Beta-lactamase Follow-Up Assay (AID 2283936).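 Note: hits lower the luminescence signal meaning cytotoxicity.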 Put shortly:
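PR-UAS-bla HEK293T cells (3,000/well, 2% charcoal-stripped FBS) given compound plus R5020 agonist, 16 h at 37C. CellTiter-Glo added after bla read, 30 min at room temperature; luminescence loss indicates cytotoxicity.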

The target in test [13] is PGR (gene 5241) (UniProt P06401). Description: TOX21_PR_LUC_Followup_Agonist: Tox21 HEK293 Progesterone Receptor (PR) Agonism Luciferase Follow-Up Assay (AID 2283937; active = hit-call score of the fitted dose curve at least 0.9, where 1 is the maximum; inactive = score below 0.9). The gist of the method:
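Cells: HEK293-PR-A-luc, 3,000/well, 10% charcoal-stripped FBS assay medium. Compound added after 5 h; 16 h, 37C, 0% CO2. ONE-Glo luciferase, luminescence. Positive fit vs DMSO.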

Test [14] in a line: TOX21_PR_LUC_Followup_Agonist_viability: Viability Assessment in the Tox21 HEK293 Progesterone Receptor (PR) Agonism Luciferase Follow-Up Assay (AID 2283941).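 Note: loss of signal means cytotoxicity so actives lower viability.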 The gist of the method:
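Cells were kept 5 days in charcoal-stripped serum medium before plating HEK293-PR-A-luc at 3,000 cells/well. After 5 h they received DMSO-dissolved compound and incubated 16 h at 37C. Viability was taken from CellTiter-Glo ATP luminescence.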

Test [15] addresses Thyroid hormone receptor alpha (Rattus norvegicus) + Thyroid hormone receptor beta (Rattus norvegicus) (UniProt P18113+P63059). Description: TOX21_TR_LUC_GH3_Antagonist_Followup: Tox21 GH3 Thyroid Hormone Receptor Antagonism Luciferase Follow-Up Assay (AID 2283942). Put shortly: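 Rat pituitary GH3 cells with a TRα/TRβ-driven luciferase reporter, 5 h attachment, then 15 concentrations (92 uM to 5nM final) plus 1.0 nM T3 agonist, 24 h at 37C/5% CO2. ONE-Glo luminescence; signal change fitted against DMSO baseline.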

The target in test [16] is THRB (gene 7068) (UniProt P10828). Description: TOX21_TRB_BLA_Antagonist_Followup_ratio: Tox21 Thyroid Hormone Receptor beta Antagonism Beta-lactamase (BLA) Follow-Up Assay, Ratio (AID 2283958). The gist of the method:
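HEK293T TRb-bla (GAL4 DBD + hTRβ LBD), 2% cs-FBS phenol red-free DMEM, 5 h attach; cpds 11-pt triplicate, 18 h 37C; CCF4-AM 2 h RT; 460/530 ratio vs DMSO; CellTiter-Glo viability same wells.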

Test [17] is described as follows: TOX21_TRB_BLA_Antagonist_Followup_viability: Viability Assessment in the Tox21 Thyroid Hormone Receptor beta Antagonism Beta-lactamase (BLA) Follow-Up Assay (AID 2283961). The gist of the method: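 TRβ-bla HEK293T (human TRβ LBD fused to GAL4 DBD), 3,000 cells/well, 2% charcoal-stripped FBS, phenol red-free medium; 18 h compound exposure, 37C; CellTiter-Glo 30 min RT; luminescence, loss-of-signal readout.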

Test [18] has as its target THRB (gene 7068) (UniProt P10828). Kind of test: TOX21_TRB_COA_Antagonist_Followup_ratio: Tox21 Thyroid Hormone Receptor beta Antagonism through Coactivator Recruitment Follow-Up Assay, Ratio (AID 2283967). The gist of the method: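 Cell-free TR-FRET coactivator recruitment with GST-tagged TRβ LBD (5.0 nM) and fluorescein-labeled SRC-2 peptide (200 nM) detected by terbium anti-GST antibody (2 nM). The 520:495 nm emission ratio was normalized to DMSO (0%) and T3 (100%).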

For test [19], the target named is Retinoic acid receptor RXR-alpha (Homo sapiens) (UniProt P19793). Kind of test: TOX21_TR_RXR_BLA_Antagonist_Followup_ratio: Tox21 Thyroid Hormone Receptor beta Retinoid X Receptor alpha (RXRa) Antagonism Beta-lactamase (BLA) Follow-Up Assay, Ratio (AID 2283972). The gist of the method:
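HEK293T RXRa-bla, 2% charcoal-stripped FBS medium, 16 h compound exposure at 37C, qHTS 11 conc x3. CCF4 FRET ratio ch2/ch1 (460:530), DMSO = baseline, loss-of-signal fit.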

Results filed as inconclusive are left out. The source made the active and inactive calls. Rule for the calls, unless noted: active = hit-call score of the fitted dose curve at least 0.9, where 1 is the maximum; inconclusive = response in the unintended direction; inactive = score below 0.9.

Sequence of PGR (gene 5241) (P06401 whole entry, looked up): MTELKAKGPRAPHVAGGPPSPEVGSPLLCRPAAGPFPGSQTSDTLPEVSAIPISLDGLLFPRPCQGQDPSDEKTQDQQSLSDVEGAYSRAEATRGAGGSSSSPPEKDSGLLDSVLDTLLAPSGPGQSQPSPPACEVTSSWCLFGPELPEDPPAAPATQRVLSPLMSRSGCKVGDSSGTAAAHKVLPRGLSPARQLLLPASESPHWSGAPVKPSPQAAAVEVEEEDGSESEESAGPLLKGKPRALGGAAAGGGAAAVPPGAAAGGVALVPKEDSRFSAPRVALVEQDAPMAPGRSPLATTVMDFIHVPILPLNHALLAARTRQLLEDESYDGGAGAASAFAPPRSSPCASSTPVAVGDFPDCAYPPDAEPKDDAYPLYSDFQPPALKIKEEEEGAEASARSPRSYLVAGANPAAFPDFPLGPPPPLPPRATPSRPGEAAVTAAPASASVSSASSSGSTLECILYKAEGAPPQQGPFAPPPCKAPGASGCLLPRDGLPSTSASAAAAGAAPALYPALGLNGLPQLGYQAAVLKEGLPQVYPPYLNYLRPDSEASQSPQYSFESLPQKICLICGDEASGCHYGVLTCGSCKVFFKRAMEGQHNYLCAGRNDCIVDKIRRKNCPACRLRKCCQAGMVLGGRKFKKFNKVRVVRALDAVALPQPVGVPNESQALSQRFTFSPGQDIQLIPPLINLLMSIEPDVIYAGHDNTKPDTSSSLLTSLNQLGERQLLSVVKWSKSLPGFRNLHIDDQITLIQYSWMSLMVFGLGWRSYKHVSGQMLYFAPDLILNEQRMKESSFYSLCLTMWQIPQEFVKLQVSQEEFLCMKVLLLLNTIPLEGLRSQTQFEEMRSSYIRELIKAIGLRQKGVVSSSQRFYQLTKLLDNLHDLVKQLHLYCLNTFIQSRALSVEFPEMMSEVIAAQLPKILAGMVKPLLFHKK
Sequence of Cellular tumor antigen p53 (Homo sapiens) (P04637 whole entry, looked up): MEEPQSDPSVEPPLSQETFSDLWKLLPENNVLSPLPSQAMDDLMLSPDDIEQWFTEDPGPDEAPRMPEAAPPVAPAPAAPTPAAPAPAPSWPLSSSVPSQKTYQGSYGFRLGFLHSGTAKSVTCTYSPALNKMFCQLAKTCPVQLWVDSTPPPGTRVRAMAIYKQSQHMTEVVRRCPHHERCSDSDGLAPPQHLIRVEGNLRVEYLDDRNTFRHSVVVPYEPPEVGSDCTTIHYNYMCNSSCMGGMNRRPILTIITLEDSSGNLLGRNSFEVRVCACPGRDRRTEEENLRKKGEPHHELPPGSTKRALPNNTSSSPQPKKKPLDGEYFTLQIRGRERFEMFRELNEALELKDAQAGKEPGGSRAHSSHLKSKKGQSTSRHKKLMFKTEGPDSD
Sequence of THRB (gene 7068) (P10828 whole entry, looked up, the tested form may be a part): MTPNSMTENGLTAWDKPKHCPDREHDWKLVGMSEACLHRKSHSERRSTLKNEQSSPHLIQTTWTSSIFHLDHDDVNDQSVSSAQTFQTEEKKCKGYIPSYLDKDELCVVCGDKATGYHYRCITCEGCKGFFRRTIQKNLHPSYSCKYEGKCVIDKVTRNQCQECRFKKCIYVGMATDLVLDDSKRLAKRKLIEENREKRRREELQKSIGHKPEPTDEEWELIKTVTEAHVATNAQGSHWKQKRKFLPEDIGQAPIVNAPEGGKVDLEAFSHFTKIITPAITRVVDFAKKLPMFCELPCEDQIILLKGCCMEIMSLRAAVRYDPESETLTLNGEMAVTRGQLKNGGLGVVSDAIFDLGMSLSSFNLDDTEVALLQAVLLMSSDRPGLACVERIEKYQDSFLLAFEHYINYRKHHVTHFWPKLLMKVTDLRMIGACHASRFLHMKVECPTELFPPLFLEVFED
Sequence of Retinoic acid receptor RXR-alpha (Homo sapiens) (P19793 whole entry, looked up): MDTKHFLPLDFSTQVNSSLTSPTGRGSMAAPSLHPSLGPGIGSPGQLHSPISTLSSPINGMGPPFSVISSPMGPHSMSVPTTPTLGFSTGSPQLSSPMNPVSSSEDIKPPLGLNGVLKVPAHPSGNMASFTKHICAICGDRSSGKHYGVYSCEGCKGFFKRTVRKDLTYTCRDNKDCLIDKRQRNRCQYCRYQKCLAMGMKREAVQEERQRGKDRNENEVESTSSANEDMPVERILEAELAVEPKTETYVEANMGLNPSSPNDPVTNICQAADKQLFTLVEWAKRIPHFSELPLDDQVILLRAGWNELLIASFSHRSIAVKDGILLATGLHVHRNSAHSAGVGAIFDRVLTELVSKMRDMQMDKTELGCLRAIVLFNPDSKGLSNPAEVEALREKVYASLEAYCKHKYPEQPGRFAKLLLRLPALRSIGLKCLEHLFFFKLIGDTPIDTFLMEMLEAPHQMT

Regarding `C/C(=C\c1csc(C)n1)[C@@H]1C[C@@H]2O[C@]2(C)CCC[C@H](C)[C@H](O)[C@@H](C)C(=O)C(C)(C)[C@@H](O)CC(=O)O1`, the call in [1], in [3], in test [5] and in test [7] was inactive. The AC50 in test [2] is 69.8 nM (active); in test [4], 12.3 nM (active); in test [6], 732 nM (active); in test [8], 12.1 nM (active).

With `Nc1ccncc1`, the molecule was called inactive in test [1], in test [2], in test [3], in test [4], in test [5] and in test [6]. Further, the molecule was classed as inactive in [7] and in [8].

As to `C1CN(P2(N3CC3)=NP(N3CC3)(N3CC3)=NP(N3CC3)(N3CC3)=N2)CCO1` (stereo not drawn), the molecule was called inactive in test [1], in test [2], in test [3], in test [5], in test [6] and in [7]. Also, in test [8], the result was inactive. In test [4], the AC50 was 23000 nM (active).

Take `CN1CCN=C(c2ccccc2)c2cc(Cl)ccc21`: the molecule was called inactive in test [1], in [3], in test [4] and in test [5]. Further, the AC50 in [2] is 0.141 nM (active); in test [6], 0.104 nM (active); in test [7] it was 0.386 nM (active); in test [8], 0.0267 nM (active).

As to `C[C@]12Cc3nonc3C[C@@H]1CC[C@@H]1[C@@H]2CC[C@@]2(C)[C@H]1CC[C@]2(C)O`, the call in test [1], in test [2], in [4], in test [6], in test [7] and in test [8] was inactive. Also, the result in test [10], in [12] and in test [14] was inactive. Further, the concentration at half-maximal activity (AC50) is 25700 nM (active) in test [3]; 23000 nM (active) in test [5]; 6110 nM (active) in [9]; 35100 nM (active) in [11]; 862 nM (active) in test [13].

Consider `Oc1ccc(C(=C(Cl)Cl)c2ccc(O)cc2)cc1`, for which the call in test [1], in test [3], in [4], in test [6] and in test [7] was inactive. In addition, the figures for the AC50 in test [2], in test [5] and in test [8] were 41200 nM (active), 77700 nM (active) and 72400 nM (active), respectively.

Turning to `O=c1c2ccccc2[se]n1-c1ccccc1`, the result in test [1], in test [2], in test [3], in [4], in [5] and in test [6] was inactive. The outcome in test [8] was inactive.

Take `COC1=CC(=O)O[C@@H](/C=C/c2ccc3c(c2)OCO3)C1`: the call in [1], in test [2], in test [3], in test [4], in test [5] and in test [6] was inactive. The result in test [7], in test [8], in test [15], in [16], in test [17] and in [18] was inactive. Moreover, the outcome in test [19] was inactive.

In the case of `CCOP(=O)(OCC)SCCSCC` (tested in a mixture with another compound), the outcome in test [1], in test [2], in [3], in [4], in [5] and in test [6] was inactive. Besides, the result in [8] was inactive.

Turning to `Oc1ccc(Cl)c(Cl)c1Cl`, the call in test [1], in test [2], in test [3], in test [4], in test [5] and in [6] was inactive. In addition, the result in test [8] was inactive.
